Where “and” joins values, the source holds several entries; their conditions need not be identical. Identical values can stand only once. Compounds without any hit were thinned out: in the full panel of roughly 83,000, 20% have a hit.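 Values shown are percent growth following 48 h exposure of cells in 96-well plates to a single concentration of compound; below 10 was considered active.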 Unmarked numbers belong to inactive results.
test system: MDA-MB-468 breast; experiment: NCI-60 one-dose screen, 48 h (100 = growth as untreated, 0 = no growth, -100 = all killed); conditions: 10 µM unless noted

| Compound | growth |
| --- | --- |
| COc1ccc(C(=O)c2cc(C)c(OC)c(C)c2)c(OC)c1N(C(=O)C(Cl)Cl)C(=O)C(Cl)Cl | 21.6% |
| Nc1ccccc1SC(CC(=O)c1ccccc1)c1ccc([N+](=O)[O-])cc1 (stereo not drawn) | 93.4% and 81.8% |
| O=C(Nc1cccc(Cl)c1)c1cc2ccccc2cc1O | 55.4% and 17.8% |
